Among all 52,000 compounds or so, about 1,700 (3.3%) were called active. The sample holds actives, similar compounds and a random draw of the others, so the mix is not that of the screen. No stated cut-off is given here; in the data, active means survival mostly below about 52% (no sharp cut-off); inactive means mostly above about 56%.
The compounds below were run on Wild type (assay: S. aureus survival, RN4220 and DeltatarO strains – OD600, teichoic acid synthesis inhibitors, primary screen (AID 463173)). Conditions: S. aureus RN4220 wild type/DeltatarO growth, OD600, 18 h, stronger effect = lower value, screened at 18.75 µg/mL (by protocol).

Structure (SMILES)	survival
Cc1ccc2oc(=O)n(CCNC(=O)Nc3ccc(Cl)cc3)c2c1	79% (inactive)
COc1ccc2c(c1)c1c(c(=O)n(-c3ccc(F)c(Cl)c3)c(=O)n1Cc1cccc(C)c1)n2C	71% (inactive)
CC1=C(C(=O)Nc2ccccc2C)C(c2ccc[nH]2)n2ncnc2N1 (centres undefined)	99% (inactive)
Cc1cc(C)cc(NC(=O)N2CCN(C(=O)c3nsc4ccccc34)CC2)c1	78% (inactive)
Cc1ccccc1CCNC(=O)C1CCN(c2nc3ccccc3nc2C(F)(F)F)CC1	68% (inactive)
COC(=O)c1cc2sc(C)cc2n1Cc1ccccc1	83% (inactive)
CCOC(=O)c1c(NC(=O)COc2cccc(C)c2C)sc2c1CCC(CC)C2 (centres undefined)	78% (inactive)
Cc1cc(C)cc(OC(=O)c2cc(-c3ccc4c(c3)OCCO4)on2)c1	-7% (active)
Cc1ccc(C(=O)Nc2ccc3c(c2)N(C)C(=O)c2ccccc2S3)cc1	99% (inactive)
CCOC(=O)c1ccc(CN(Cc2ccc(Br)cc2)S(=O)(=O)c2cccc(C(F)(F)F)c2)cc1	72% (inactive)
COc1ccc(Cl)c2sc(NC(=O)c3ccc(S(=O)(=O)N4CCCC4)cc3)nc12	73% (inactive)
CCCOc1ccc(NC(=O)CC2C(=O)N(c3ccccc3)C(=O)N2Cc2ccc(F)cc2)cc1 (centres undefined)	-1% (active)
COc1ccc(Cn2nnnc2CN2CCC(NC(=O)c3cccc(OC)c3)CC2)cc1	115% (inactive)
COc1ccc(-c2nsc(NC(=O)C(C)Oc3ccc(Cl)c(C)c3)n2)cc1 (centres undefined)	67% (inactive)
COc1ccc2oc(=O)c(-c3csc(-c4ccc(Br)cc4)n3)cc2c1	80% (inactive)
COc1ccc(CNC(=O)c2ccc3nc(CCc4ccccc4)oc3c2)cc1OC	71% (inactive)
CN(C)CCCN(C(=O)c1ccc(Br)s1)c1nc2ccc(F)cc2s1	-6% (active)
Cc1oc(-c2ccc(Cl)cc2)nc1CS(=O)CC(=O)N1CCN(c2cccc(C(F)(F)F)c2)CC1 (centres undefined)	80% (inactive)
Cc1ccc(OCC(=O)Nc2nnc(SCc3cc(=O)n4cccc(C)c4n3)s2)cc1	64% (inactive)
O=C(NCc1ccccc1Cl)c1ccc(Cn2c(SCc3ccccc3)nc3cccnc32)cc1	68% (inactive)
O=C(Nc1nnc(S(=O)(=O)N2CCCCCC2)s1)c1ccccc1	48% (inactive)
O=C(Nc1ccc(OC(F)(F)F)cc1)c1noc2c1CCCC2	86% (inactive)
COc1ccc(-c2cc(C(F)(F)F)nc(NCCc3ccccc3)n2)cc1	-2% (active)
CCC(=O)N1CCc2cc(S(=O)(=O)NC(CC(C)C)C(=O)NCCc3ccccc3)ccc21 (centres undefined)	127% (inactive)

Structure (SMILES)	survival
COCCn1c(SCC(=O)c2c[nH]c3ccccc23)nc2cc(C(=O)NC(C)C)ccc2c1=O	14% (active)
CCOC(=O)c1c(Nc2ccc(F)cc2)nnc(-c2ccccc2)c1-c1ccccc1	1% (active)
c1ccc(-n2ncc3c(NC4CCCC4)ncnc32)cc1	121% (inactive)
Cc1ccc(CNC(=O)C2CCN(S(=O)(=O)N3CCC(C)CC3)CC2)cc1	77% (inactive)
COc1cccc(C(=O)Nc2cccc(C(=O)OCc3cc(=O)n4c(C)csc4n3)c2)c1	133% (inactive)
Cc1cccc(NC(=O)CN2C(=O)COc3ccc(S(=O)(=O)Nc4ccccc4)cc32)c1C	123% (inactive)
Cc1cc2c(cc1S(=O)(=O)NCc1ccc(F)cc1)OCC(=O)N2	82% (inactive)
Cc1ccc(CN2c3ccccc3-c3nc(SCC(=O)Nc4c(C)cc(C)cc4C)ncc3S2(=O)=O)cc1	133% (inactive)
O=[N+]([O-])c1ccc(S(=O)(=O)N2CCn3cccc3C2c2ccccc2F)cc1 (centres undefined)	132% (inactive)
COCCCNc1cc(C)nc2ccccc12	121% (inactive)
COC(=O)c1cc2oc(C)cc2n1CC(=O)Nc1cc(Cl)ccc1OC	88% (inactive)
Cc1c(C(=O)Nc2ccc(F)c(Cl)c2)sc2nc3n(c(=O)c12)CCC3	81% (inactive)
Cc1ccc(S(=O)(=O)C(CNC(=O)c2ccc(F)c(F)c2)c2ccco2)cc1 (centres undefined)	-6% (active)
COc1ccc(C(=O)CSc2nc3cc(C(=O)NC4CCCC4)ccc3c(=O)n2CC2CCCO2)cc1 (centres undefined)	76% (inactive)
CCCc1nc2ccccc2c(NC(=O)CN(CC)CC)c1CC	103% (inactive)
CCSc1nc2sc3c(c2c(=O)n1-c1ccc(C)cc1)CCCC3	0% (active)
COc1cc(OC)c(C2Nc3c(C)cccc3-c3cc(C)nn32)cc1OC (centres undefined)	142% (inactive)
O=C(COCc1cc(-c2ccco2)on1)Nc1cccc(Cl)c1Cl	0% (active)
COc1cc(NC(=O)c2cc3c(s2)-c2ccccc2OC3)cc(OC)c1OC	53% (inactive)
Cc1cccc(N2CCCC2=Nc2ccc(Br)cc2C#N)c1	116% (inactive)
CCN(Cc1ccccc1)c1nc2c(S(=O)(=O)c3ccccc3)nnn2c2ccc(Cl)cc12	88% (inactive)
O=c1c2sc3ccccc3c2n(Cc2ccccc2F)c(=O)n1CCc1ccccc1	86% (inactive)
Cc1ccc(S(=O)(=O)NCC(c2ccc(N(C)C)cc2)N2CCc3ccccc32)cc1 (centres undefined)	-2% (active)
CCOc1ccc2nc(N3CCCC(C(=O)Nc4ccc(OC)c(Cl)c4)C3)sc2c1 (centres undefined)	89% (inactive)

Structure (SMILES)	survival
Cc1cc(NC(=O)c2oc3c(c2C)-c2[nH]ncc2CC3)ccc1Br	1% (active)
COc1ccc(CCN2C(=O)c3[nH]nc(-c4ccccc4O)c3C2c2ccc(OC)cc2)cc1 (centres undefined)	58% (inactive)
COc1ccc(-c2[nH]c(-c3ccccc3)nc2SCC(=O)NC2CCCC2)cc1	80% (inactive)
Cc1cc2c(cc1S(=O)(=O)CCC(=O)N1CCCCC1C)OCC(=O)N2 (centres undefined)	85% (inactive)
CCOc1ccc(N2CC(c3nc4ccccc4n3CCCCOc3ccc(OC)cc3)CC2=O)cc1 (centres undefined)	71% (inactive)
Cc1nn2c(=O)cc(COC(=O)c3ccc(NC(=O)c4ccc(C(C)(C)C)cc4)cc3)nc2s1	74% (inactive)
Cc1cn2c(=O)cc(COc3ccccc3NC(=O)c3ccc(Cl)cc3)nc2s1	85% (inactive)
CCOC(=O)c1c(NC(=O)COc2ccc(Cl)cc2Cl)sc2c1CCCCC2	76% (inactive)
CCNC(=O)c1cc2n(n1)CCCN(Cc1ccc(C)cc1)C2=O	22% (inactive)
Cc1ccc(C)c(CN2CCCN(Cc3ccc(F)cc3)S2(=O)=O)c1	-6% (active)
O=C(Cn1c(=O)c2ccccc2n(CC(=O)Nc2ccc(F)cc2)c1=O)NCCc1ccccc1	127% (inactive)
CCOC(=O)C1CCN(C(=O)c2ccc(-n3ccc4ccccc43)s2)CC1	71% (inactive)
CCN(CC)CCCNC(=O)c1c(C)oc2ncn(CC(C)C)c(=O)c12	81% (inactive)
Cc1cc(C)cc(-n2ccnc(NCCc3ccccc3)c2=O)c1	75% (inactive)
Cc1ccc(N(C)C(=O)C2CCCN(c3ncnc4c3nc3n4CCCCC3)C2)cc1C (centres undefined)	127% (inactive)
Cc1cccc(OCC(=O)OCc2cc(=O)n3nc(C4CCCCC4)sc3n2)c1	100% (inactive)
CC1CCN(C(=O)CSc2nc(-c3ccc(F)cc3)cc(C(F)(F)F)n2)CC1	11% (active)
CCN(C(=O)c1cc2c(=O)n(CC)c3ccccc3c2s1)c1cccc(C(F)(F)F)c1	89% (inactive)
COc1ccc(C(CNC(=O)c2ccc(C)cc2)N2CCOCC2)cc1 (centres undefined)	92% (inactive)
Cc1ccccc1CNC(=O)c1cc2cc(S(=O)(=O)N3CCCCC3)ccc2n1C	66% (inactive)
CCCOc1cccc(C(=O)Nc2ccc(-c3nc4ccccc4s3)c(Cl)c2)c1	65% (inactive)
O=C1CC(c2ccc(Br)cc2)c2c(ccc3ccccc23)N1 (centres undefined)	39% (inactive)
CC(C)(C)OC(=O)N1CCC(c2c(C(=O)Nc3ccc4c(c3)OCCO4)cnn2-c2ccc(F)cc2)CC1	69% (inactive)
Cc1cccc(Cn2nnc3c(=O)[nH]c(C4CCCN(C(=O)c5ccc(C(C)(C)C)cc5)C4)nc32)c1 (centres undefined)	23% (inactive)

Structure (SMILES)	survival
COc1ccc(CNc2nc(-c3ccco3)nn2C(=O)c2ccccc2Cl)cc1	95% (inactive)
Cc1ccc(NC(=O)C(Cc2ccccc2)n2cccc2)cc1C (centres undefined)	13% (active)
CCOC(=O)c1c(NC(=O)CCCOc2ccc(Cl)cc2)sc2c1CCC2	20% (inactive)
CC(C)(C)c1cc(-c2ccccc2)n[nH]1	132% (inactive)
COc1ccccc1C(=O)N(Cc1nc(-c2cccc(C)c2)no1)C(C)C	56% (inactive)
COC(=O)c1c(NC(=O)C(C)Oc2ccc(Cl)cc2Cl)sc2c1CCCC2 (centres undefined)	57% (inactive)
COc1cccc(CNC(=O)CCn2c(=O)c3cccn3c3cccnc32)c1	87% (inactive)
CCCCCn1c(-c2ccc(OC)c(OC)c2)nc2ccccc21	1% (active)
COc1ccc(CN(CCC(c2ccc3c(c2)OCO3)c2ccccc2OC)C(C)=O)cc1 (centres undefined)	8% (active)
O=C(Nc1ccc(N2C(=O)C=CC2=O)cc1Cl)c1ccco1	105% (inactive)
CCOC(=O)c1c(NC(=O)c2ccc(F)cc2)sc2c1CCC(CC)C2 (centres undefined)	3% (active)
CC(C)CNS(=O)(=O)c1ccccc1	120% (inactive)
CC1CCCN(c2csc3ccccc3c2=O)C1 (centres undefined)	97% (inactive)
CC(C)(C)C1CCc2c(sc(NC(=O)c3ccccc3F)c2C(=O)N2CCCCC2)C1 (centres undefined)	-3% (active)
Brc1cccc(-c2nn(-c3ccccc3)c3c2cnc2cc4c(cc23)OCO4)c1	86% (inactive)
COc1cc(NC(=O)c2cc3c(=O)n(Cc4cccs4)ccc3nc2C)cc(OC)c1OC	-2% (active)
Cc1ccc(CNCc2c(C(=O)O)n(Cc3ccccc3C)c3cc(C)ccc23)cc1	63% (inactive)
Cc1ccc(-c2nc(Cn3c(=O)cc(-c4ccccc4)c4c(C)nn(C)c43)c(C)o2)cc1	120% (inactive)
CCC(C)NC(=O)Cn1c(=O)n(-c2ccc(OC)c(OC)c2)c(=O)c2ccccc21 (centres undefined)	87% (inactive)
CC(C)c1ccc(NC(=O)CN2C(=O)C3(SCC(=O)N3c3ccc(F)cc3)c3ccccc32)cc1 (centres undefined)	58% (inactive)
O=C(CCc1nc2cccnc2n1Cc1cccs1)Nc1cccc(C(F)(F)F)c1	79% (inactive)
C/C=C/C(=O)N1CCCC(c2nc(-c3cccc(OC)c3)no2)C1 (centres undefined)	95% (inactive)

Reference: PubChem BioAssay AID463173 (ICCB-Longwood Screening Facility, Harvard Medical School, 2010)
